# Assay results reported in PubChem BioAssay AID709 (SRMLSC, 2007).
# Screen size: about 65,000 compounds; about 3,600 (5.5%) were called active. Many of the other results were omitted from the sample, so actives are more common in it than they were. A number with no mark means an inactive call.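 Rule for the calls: active = at 10 µM, mean starting fluorescence two-fold or more over control wells; inactive = the rest.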
# Assay: intrinsic fluorescence of library compounds, ex339/em460 – biochemical, MLSMR library, data from DPM-DC assay, artefact control, profiling panel (AID 709);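 note: signal is the first read of a kinetic run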
# Conditions: compound autofluorescence, ex339/em460 nm, NADH buffer; at 10 µM; stronger effect = higher value; 1 = no-compound wells, NADH background
row,SMILES,fluorescence fold increase
1,CN1C(=O)c2ccc(NC(=O)c3c(F)c(F)c(F)c(F)c3F)cc2C1=O,2.11 (active)
2,COc1ccc2c(c1OC)C(=O)OC2c1c(O)nc(SC)n(-c2ccccc2)c1=O (stereo not given),1.06
3,COc1ccc(NC(=O)CN2CCN(S(=O)(=O)c3ccc(F)cc3)CC2)cc1Cl,1.01
4,CCC(CC)c1nnc(NS(=O)(=O)Cc2ccccc2)s1,1.09
5,Cc1nc2c(c(=O)n1Cc1ccco1)c1nc3ccccc3nc1n2Cc1ccccc1,2.65 (active)
6,CC(=O)c1cc2c(cc1N)OCO2,1.13
7,O=C(Cn1c(-c2ccccn2)nc2ccccc21)NCCN1CCOCC1,1.39
8,Cn1cccc1Cc1nnc(SCC(=O)NCCc2ccccc2)n1-c1ccc(F)cc1,1.12
9,Fc1ccc(-c2nnc3sc(-c4ccc5c(c4)OCO5)nn23)cc1,2.05 (active)
10,O=C(c1c(Cl)nc2sccn12)N1CCCc2ccccc21,1
11,COc1ccc(NS(=O)(=O)c2ccc(NC(=O)C(C)(C(F)(F)F)C(F)(F)F)cc2)nn1,1.11
12,CN1C(=O)c2ccc(NC(=O)C3CCCCC3)cc2C1=O,4.96 (active)
13,O=C(COc1ccccc1F)NC1CC1,1.01
14,O=C(Nc1c2c(nn1-c1ccc(F)cc1)CS(=O)C2)C12CC3CC(CC(C3)C1)C2 (stereo not given),1.05
15,O=C1CCCC2=C1C(c1cccs1)n1nc(SCc3ccccc3)nc1N2 (stereo not given),2.52 (active)
16,CC1CN(C2CCN(C(=O)COc3ccccc3)CC2)CC(C)O1 (stereo not given),1.1
17,COc1ccc(-c2ccc(-c3noc(-c4ccncc4)n3)c(OC)n2)cc1,3 (active)
18,CCOC(=O)c1csc(NC(=O)c2ccc(S(=O)(=O)N3CCCC3)cc2)n1,2.49 (active)
19,CSc1ccc(-c2c(C#N)c(N)nc3c2c(C)nn3-c2ccccc2)cc1,3.9 (active)
20,Cc1cccc(N2CCN(Cc3c(C)n(C)n(-c4ccccc4)c3=O)CC2)c1C,1.01
21,COc1ccc(-n2c(C)cc(C(=O)CSc3nnc(-c4cccs4)o3)c2C)cc1,1.07
22,NC(=O)CSc1oc(-c2cccs2)nc1S(=O)(=O)c1ccccc1,1.22
23,O=C(NCc1ccco1)c1cc(-c2cccnc2)nc2ccc(Cl)cc12,1.17
24,COc1ccc(NC(=O)c2ccc(OC)cc2)cc1,1.13
25,CCn1c(SCC(=O)NCC2CCCO2)nc2cc(S(=O)(=O)N3CCCCC3)ccc21 (stereo not given),1

row,SMILES,fluorescence fold increase
1,Cc1ccccc1NC(=O)Cc1nnc(SCC(=O)N2CCN(c3ccccc3)CC2)n1C,1
2,Cc1nc(SC(C)C)[nH]c(=O)c1Cc1ccccc1,1.11
3,C=CCn1c(C(C)NC(=O)CC)nc2ccccc21 (stereo not given),1.1
4,COC(=O)c1ccc2c(=O)n(CC3CCCO3)c(=S)[nH]c2c1 (stereo not given),1.06
5,COc1cc(-c2nc(-c3ccncc3)no2)cc(OC)c1OC,1.03
6,COc1cc2c(cc1NC(=O)CN1CCN(S(=O)(=O)c3ccc(F)cc3)CC1)oc1ccccc12,2.72 (active)
7,Cc1coc2c(O)cc3c(c12)OC1(N2CCCCC2)C(=O)NCCCC31 (stereo not given),1.1
8,Cc1occc1C(=O)Nc1nnc(-c2ccncc2)s1,2.2 (active)
9,C=CCNC(=O)CSc1nc2sc(C)c(C)c2c(=O)[nH]1,1
10,COc1ccc(OCc2ccc(-c3nc4ccccc4c(=O)n3N)o2)cc1,1.1
11,O=C(c1cccs1)N1CCN(C(=O)N2CCOCC2)CC1,1.11
12,COc1nc(Oc2ccc(=O)n(C)n2)nc(N(C)C)n1,1.04
13,CCOc1nc(OCC)nc(-n2cc(-c3ccccc3)nn2)n1,1.06
14,O=C(Oc1ccccc1)c1ccc2nccnc2c1,1.04
15,O=C(Cn1c(=S)nc2ccccn21)N1CCc2ccccc2C1,1.17
16,CCCCC(=O)Nc1ccc2c(c1)OCCO2,1.08
17,CCOC(=O)/C=c1\s/c(=C\c2ccccc2OC)c(=O)n1CC(=O)N1CCOCC1,1.14
18,O=C(NCc1ccc(Cl)c(Cl)c1)c1cccnc1,0.91
19,CCCCOc1ccccc1/C=c1/sc2nc(-c3oc4ccccc4c3C)nn2c1=O,1.1
20,CC(=O)N1CC2(C)CN(C(C)=O)CC(C)(C1)C2=O,1.11
21,O=C(c1ccco1)N1CCN(c2cccc(Cl)c2)CC1,1.03
22,Cc1ccc(-c2c3c(=O)n(C)c(=O)n(C)c3cn2-n2cnnc2)cc1,1.07
23,Cc1ccc(C2c3c(oc4ccc(C)cc4c3=O)C(=O)N2CCCN2CCOCC2)cc1 (stereo not given),1.09
24,CCNC(=O)CN(c1ccc(C)cc1)S(=O)(=O)c1ccc(SC)cc1,1.06
25,CCC(C)(NC(=O)c1ccccn1)C(=O)NC1CCCCC1 (stereo not given),1.14

row,SMILES,fluorescence fold increase
1,CCN(CC)c1ccc2cc(C(=O)O)c(=O)oc2c1,2.71 (active)
2,Cc1oc(C)c(C(=O)NCCCC(=O)O)c1C(=O)NCCCC(=O)O,1.14
3,O=C1CCCN1CCCNc1ncnc2c1[nH]c1ccccc12,2.27 (active)
4,COCc1nnc(NC(=O)CS(=O)(=O)Cc2ccccc2)s1,1.1
5,Cc1cccn2c(=O)c3cc(C#N)c(=O)n(CCCN4CCOCC4)c3nc12,3.03 (active)
6,Cc1ccc(S(=O)(=O)NCCN2CCOCC2)cc1C,1.15
7,O.O.O.O=S(=O)([O-])OC[C@H]1O[C@@H](O[C@]2(COS(=O)(=O)[O-])O[C@H](OS(=O)(=O)[O-])[C@@H](OS(=O)(=O)[O-])[C@@H]2OS(=O)(=O)[O-])[C@H](OS(=O)(=O)[O-])[C@@H](OS(=O)(=O)[O-])[C@@H]1OS(=O)(=O)[O-].[Al],1.14
8,COc1ccc(-c2cn3ccsc3n2)cc1,1.08
9,CCCOc1ccc2c3c(c(=O)oc2c1OCCC)CCC3,2.13 (active)
10,Cc1cc2cc(CNC(=O)c3ccc(S(=O)(=O)N4CCOCC4)cc3)ccc2[nH]1,1.07
11,COc1ccc(CCNC(=O)C2CCN(c3nn4c(=O)cc(C)nc4s3)CC2)cc1OC,1.05
12,N#Cc1nc(COc2ccc(Cl)cc2)oc1N1CCCC1,1.02
13,CC(C)(C)n1nnc(CCc2nnn(C(C)(C)C)n2)n1,1.09
14,Cc1ccc(NC(=O)c2cc(-c3ccc(C)o3)nc3ccccc23)nc1,2.48 (active)
15,Nc1ncc(-c2cc3ccccc3oc2=O)s1,1.43
16,Cc1ccc(-n2nc3cc(Cl)c(NC(=O)c4ccco4)cc3n2)cc1,1.84
17,O=C(CCOc1ccccc1)NCc1ccccc1,1
18,CCS(=O)(=O)N1CCCC(C(=O)NCc2ccc(C)cc2)C1 (stereo not given),1.06
19,COc1cccc(-c2nnc(NC(=O)c3ccc(S(=O)(=O)N(CC(C)C)CC(C)C)cc3)o2)c1,3.77 (active)
20,O=C(c1ccccc1-c1ccccc1)N1CCOCC1,0.82
21,O=[n+]1c2c(n([O-])c3cc(Br)ccc31)CCC2,1.07
22,COc1ccccc1CNC(=O)Cn1cc2c(n1)CCCC2,1.13
23,Cc1cc(C)nc(N2CCN(c3ncnc4c3oc3ccccc34)CC2)n1,1.27
24,CCCSC1=C(C#N)C(c2ccccc2C)C(C(=O)OC)C(=O)N1 (stereo not given),1.13
25,CCC(C)(C)n1nnnc1C(c1cccs1)N1CCN(c2nc3ccccc3s2)CC1 (stereo not given),1.35
